Results on 56 compounds are retold here after the supplement of paper PMC12297408.

The experiment has as its system Plasmodium falciparum NF54/iGP1_RE9H ulg8 stage V gametocytes. Kind of experiment: gametocyte viability (luciferase signal relative to DMSO control) (% of DMSO control); higher = less gametocytocidal activity, active = 50 or less. The following applies: exposure time: 72 h. In short, it runs like this: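 Gametocyte viability is reported relative to the average of DMSO vehicle wells on the same plate. The assay used day-12 stage V NF54/iGP1_RE9Hulg8 gametocytes at ~2.5% gametocytemia and 3% hematocrit, in 0.5% Albumax II medium, added to 96-well plates of compounds spotted in nanolitre volumes for final 10 µM or 1 µM, one well each. After 72 h at 37 °C, 90 µl was mixed with 10 µl D-luciferin (30 mg/ml), and luminescence was recorded with an IVIS Lumina II.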

Structures can show the parent of a compound that is named as a salt. Among all 1,300 compounds or so, about 40 (3%) showed activity. Many of the other results were omitted from the sample, so actives are more common in it than they were. Unmarked numbers belong to inactive results.

`O=C1OC(CN2CCOCC2)CN1/N=C/c1ccc([N+](=O)[O-])o1` (stereo not drawn) [Furaltadone hydrochloride]: the gametocyte viability (concentration: 1 µM) is 89.7 and the gametocyte viability (concentration: 10 µM) was 93.4.

Consider `c1coc(CNc2ncnc3nc[nH]c23)c1` [6-Furfurylaminopurine], for which the gametocyte viability (concentration: 1 µM) was 86.5 and the gametocyte viability (concentration: 10 µM) is 75.6.

Regarding `CCOC(=O)[C@H](CCc1ccccc1)N[C@@H](C)C(=O)N1Cc2ccccc2C[C@H]1C(=O)O` [Quinapril HCl], the gametocyte viability (concentration: 1 µM) is 98.4 and the gametocyte viability (concentration: 10 µM) is 98.4.

As for `NC(=O)C(c1ccccc1)(c1ccccc1)[C@@H]1CCN(CCc2ccc3c(c2)CCO3)C1` [Darifenacin hydrobromide], the gametocyte viability runs as follows: (concentration: 1 µM) 81.7; (concentration: 10 µM) 84.2.

With `CN1C(=O)OC(C)(C)C1=O` [Trimethadione], the gametocyte viability reads like this: (concentration: 1 µM) 82.9; (concentration: 10 µM) 88.6.

With `COc1ccccc1N1CCN(CCCNc2cc(=O)n(C)c(=O)n2C)CC1` [Urapidil hydrochloride], the gametocyte viability (concentration: 1 µM) is 75.6 and the gametocyte viability (concentration: 10 µM) is 48.5 (active).

Turning to `CC(C)NCC(O)c1ccc(NS(C)(=O)=O)cc1` (configuration not stated) [Sotalol hydrochloride], the gametocyte viability was 83.1 (concentration: 1 µM) and 92.1 (concentration: 10 µM).

For the compound `CCOC(=O)[C@H](CCc1ccccc1)N[C@@H](C)C(=O)N1CCC[C@H]1C(=O)O` [Enalapril maleate], the gametocyte viability runs as follows: (concentration: 1 µM) 81.9; (concentration: 10 µM) 86.7.

Take `CN/C(=N\CCSCc1nc[nH]c1C)NC#N` [Cimetidine]: the gametocyte viability (concentration: 1 µM) was 100 and the gametocyte viability (concentration: 10 µM) is 94.5.

Turning to `NC1CCN(c2nc3c(cc2F)c(=O)c(C(=O)O)cn3-c2ccc(F)cc2F)C1` (configuration not stated) [Tosufloxacin hydrochloride], the gametocyte viability is 78.5 (concentration: 1 µM) and 86.9 (concentration: 10 µM).

Regarding `CN1CCN(CCCN2c3ccccc3Sc3ccc(S(=O)(=O)N(C)C)cc32)CC1` [Thioproperazine dimesylate], the gametocyte viability reads like this: (concentration: 1 µM) 81.7; (concentration: 10 µM) 52.8.

Take `CCCCNc1c(C(=O)OCC)c(C)nc2c1cnn2CC` [Tracazolate hydrochloride]: the gametocyte viability reads like this: (concentration: 1 µM) 88.5; (concentration: 10 µM) 76.3.

For `COc1ccc2[nH]c([S+]([O-])Cc3ncc(C)c(OC)c3C)nc2n1` (configuration not stated) [Tenatoprazole], the gametocyte viability is, setting by setting: (concentration: 1 µM) 90.8; (concentration: 10 µM) 79.8.

`CN1CCCCC1CCN1c2ccccc2Sc2ccc([S+](C)[O-])cc21` (configuration not stated) [Mesoridazine besylate]: the gametocyte viability (concentration: 1 µM) was 88.9 and the gametocyte viability (concentration: 10 µM) is 88.7.

With `CSc1ccc2c(c1)N(CCC1CCCCN1C)c1ccccc1S2` (configuration not stated) [Thioridazine hydrochloride], the gametocyte viability was 87.7 (concentration: 1 µM) and 30.1 (active) (concentration: 10 µM).

With `Cc1ccc(C)c(OCCCC(C)(C)C(=O)O)c1` [Gemfibrozil], the gametocyte viability (concentration: 1 µM) was 86.7 and the gametocyte viability (concentration: 10 µM) was 88.3.

Take `COc1ccccc1N1CCN(CCCCNC(=O)c2ccc3ccccc3c2)CC1`: the gametocyte viability (concentration: 1 µM) is 82.8 and the gametocyte viability (concentration: 10 µM) was 73.7.

Turning to `Clc1ccc(C(Cn2ccnc2)OCc2c(Cl)cccc2Cl)c(Cl)c1` (configuration not stated) [Isoconazole], the gametocyte viability reads like this: (concentration: 1 µM) 91.2; (concentration: 10 µM) 90.9.

Consider `Cc1cccc(C)c1NC(=O)C(C)N` (configuration not stated) [Tocainide hydrochloride], for which the gametocyte viability runs as follows: (concentration: 1 µM) 91.8; (concentration: 10 µM) 90.2.

On to `CCC1=C(C)CN(C(=O)NCCc2ccc(S(=O)(=O)NC(=O)N[C@H]3CC[C@H](C)CC3)cc2)C1=O` [Glimepiride], for which the gametocyte viability is, setting by setting: (concentration: 1 µM) 97.7; (concentration: 10 µM) 101.

Consider `CC(C)(C)NC(=O)[C@@H]1CN(Cc2cccnc2)CCN1C[C@@H](O)C[C@@H](Cc1ccccc1)C(=O)N[C@H]1c2ccccc2C[C@H]1O` [Indinavir sulfate], for which the gametocyte viability (concentration: 1 µM) was 67 and the gametocyte viability (concentration: 10 µM) is 40 (active).

On to `O=C1c2c(O)cccc2Cc2cccc(O)c21` [Anthralin], for which the gametocyte viability (concentration: 1 µM) was 89.3 and the gametocyte viability (concentration: 10 µM) was 86.9.

`COCCCOc1ccnc(C[S+]([O-])c2nc3ccccc3[nH]2)c1C` (configuration not stated) [Rabeprazole Sodium salt]: the gametocyte viability was 83.8 (concentration: 1 µM) and 80.3 (concentration: 10 µM).

As to `Cc1[nH]c(=O)c(C#N)cc1-c1ccncc1` [Milrinone], the gametocyte viability is, setting by setting: (concentration: 1 µM) 81; (concentration: 10 µM) 82.1.

For the compound `S=c1[nH]cnc2nc[nH]c12` [Mercaptopurine], the gametocyte viability (concentration: 1 µM) was 82.1 and the gametocyte viability (concentration: 10 µM) is 84.9.

As for `Clc1ccc(Nc2nnc(Cc3ccncc3)c3ccccc23)cc1` [Vatalanib], the gametocyte viability by setting is: (concentration: 1 µM) 89.2; (concentration: 10 µM) 69.1.

In the case of `CC(C)(Oc1ccc(CCNC(=O)c2ccc(Cl)cc2)cc1)C(=O)O` [Bezafibrate], the gametocyte viability runs as follows: (concentration: 1 µM) 98.6; (concentration: 10 µM) 97.

On to `NNC(=O)c1ccncc1` [Isoniazid], for which the gametocyte viability (concentration: 1 µM) was 80.8 and the gametocyte viability (concentration: 10 µM) was 83.4.

Take `CCN(CCO)CCCC(C)Nc1ccnc2cc(Cl)ccc12` (stereo not drawn) [Hydroxychloroquine sulfate]: the gametocyte viability (concentration: 1 µM) is 83.3 and the gametocyte viability (concentration: 10 µM) was 80.8.

Turning to `C[C@H]1O[C@H](O[C@H]2[C@H](O)[C@@H](O)[C@@H](O[C@@H]([C@H](O)[C@@H](O)C=O)[C@H](O)CO)O[C@@H]2CO)[C@H](O)[C@@H](O)[C@@H]1N[C@H]1C=C(CO)[C@@H](O)[C@H](O)[C@H]1O` [Acarbose], the gametocyte viability (concentration: 1 µM) is 80.6 and the gametocyte viability (concentration: 10 µM) was 83.5.

Regarding `C=C1/C(=C\C=C2/CCC[C@]3(C)[C@@H]([C@H](C)/C=C/[C@@H](O)C4CC4)CC[C@@H]23)C[C@@H](O)C[C@@H]1O` [Calcipotriene], the gametocyte viability is, setting by setting: (concentration: 1 µM) 79.2; (concentration: 10 µM) 64.3.

In the case of `CCOC(=O)C1=C[C@]2(CC)CCCN3CCc4c(n1c1ccccc41)[C@@H]32` [Vinpocetine], the gametocyte viability was 86.2 (concentration: 1 µM) and 87.6 (concentration: 10 µM).

On to `O=C(O)c1ccccc1C(=O)Nc1ccc(S(=O)(=O)Nc2nccs2)cc1` [Phthalylsulfathiazole], for which the gametocyte viability is, setting by setting: (concentration: 1 µM) 82.3; (concentration: 10 µM) 85.4.

For `O=C1CC2(CCCC2)CC(=O)N1CCCCN1CCN(c2ncccn2)CC1` [Buspirone hydrochloride], the gametocyte viability reads like this: (concentration: 1 µM) 83.9; (concentration: 10 µM) 65.7.

As for `OC(Cn1cncn1)(Cn1cncn1)c1ccc(F)cc1F` [Fluconazole], the gametocyte viability by setting is: (concentration: 1 µM) 83.4; (concentration: 10 µM) 86.9.

Consider `Nc1c2ccccc2nc2ccccc12` [Aminacrine], for which the gametocyte viability runs as follows: (concentration: 1 µM) 85.8; (concentration: 10 µM) 81.4.

As to `CC(C)Nc1cccnc1N1CCN(C(=O)c2cc3cc(NS(C)(=O)=O)ccc3[nH]2)CC1` [Delavirdine], the gametocyte viability (concentration: 1 µM) is 92.5 and the gametocyte viability (concentration: 10 µM) is 95.8.

Take `N=C(N=C(N)N)N1CCOCC1` [Moroxidine hydrochloride]: the gametocyte viability reads like this: (concentration: 1 µM) 83.9; (concentration: 10 µM) 87.9.

For the compound `Cc1ccccc1C(OCCN(C)C)c1ccccc1` (configuration not stated) [Orphenadrine hydrochloride], the gametocyte viability reads like this: (concentration: 1 µM) 84.4; (concentration: 10 µM) 87.5.

In the case of `Nc1ccc(S(=O)(=O)Nc2nccs2)cc1` [Sulfathiazole], the gametocyte viability was 96.7 (concentration: 1 µM) and 91.9 (concentration: 10 µM).

In the case of `CCOC(=O)O[C@]1(C(=O)OCCl)CC[C@H]2[C@@H]3CCC4=CC(=O)C=C[C@]4(C)[C@H]3[C@@H](O)C[C@@]21C` [Loteprednol etabonate], the gametocyte viability by setting is: (concentration: 1 µM) 88.2; (concentration: 10 µM) 85.

With `CN1CCC(=C2c3ccccc3CCc3cccnc32)CC1` [Azatadine maleate], the gametocyte viability was 79.7 (concentration: 1 µM) and 80.8 (concentration: 10 µM).

As for `CC(C)NC(=N)NC(=N)Nc1ccc(Cl)cc1` [Proguanil hydrochloride], the gametocyte viability is 100 (concentration: 1 µM) and 106 (concentration: 10 µM).

On to `Nc1ccc(/N=N/c2ccccc2)c(N)n1` [Phenazopyridine hydrochloride], for which the gametocyte viability (concentration: 1 µM) was 88.3 and the gametocyte viability (concentration: 10 µM) was 48.1 (active).

With `C#C[C@]1(O)CC[C@H]2[C@@H]3CCC4=C(CCC(=O)C4)[C@H]3CC[C@@]21C` [Norethynodrel], the gametocyte viability (concentration: 1 µM) is 83.2 and the gametocyte viability (concentration: 10 µM) was 68.7.

Regarding `CCCCCCC[N+](CC)(CC)CCCCc1ccc(Cl)cc1` [Clofilium tosylate], the gametocyte viability by setting is: (concentration: 1 µM) 97.3; (concentration: 10 µM) 47.8 (active).

As to `COc1cc2ncnc(Nc3ccc(F)c(Cl)c3)c2cc1OCCCN1CCOCC1` [Gefitinib], the gametocyte viability (concentration: 1 µM) is 95.8 and the gametocyte viability (concentration: 10 µM) was 85.9.

Take `COc1cccc2c1C(=O)c1c(O)c3c(c(O)c1C2=O)C[C@@](O)(C(C)=O)C[C@@H]3O[C@H]1C[C@H](N)[C@H](O)[C@H](C)O1` [Daunorubicin hydrochloride]: the gametocyte viability (concentration: 1 µM) was 69.8 and the gametocyte viability (concentration: 10 µM) is 7.37 (active).

For the compound `CCCCC(=O)N(Cc1ccc(-c2ccccc2-c2nnn[nH]2)cc1)[C@H](C(=O)O)C(C)C` [Valsartan], the gametocyte viability reads like this: (concentration: 1 µM) 81.5; (concentration: 10 µM) 81.

Turning to `Cc1c(C)c2c(c(C)c1O)CCC(C)(COc1ccc(CC3SC(=O)NC3=O)cc1)O2` (configuration not stated) [Troglitazone], the gametocyte viability is 81.7 (concentration: 1 µM) and 76.3 (concentration: 10 µM).

Turning to `c1ccc(CNc2ncnc3nc[nH]c23)cc1` [Aminopurine, 6-benzyl], the gametocyte viability runs as follows: (concentration: 1 µM) 69.7; (concentration: 10 µM) 43.9 (active).

Take `CO[C@@]1(NC(=O)Cc2cccs2)C(=O)N2C(C(=O)O)=C(COC(N)=O)CS[C@@H]21` [Cefoxitin sodium salt]: the gametocyte viability runs as follows: (concentration: 1 µM) 85.9; (concentration: 10 µM) 81.1.

`C[C@]12CC[C@@H]3c4ccc(O)cc4CC[C@H]3[C@@H]1CC[C@@H]2O` [Estradiol-17 beta]: the gametocyte viability is, setting by setting: (concentration: 1 µM) 69.7; (concentration: 10 µM) 41.9 (active).

With `CN1CCN(CCCN2c3ccccc3Sc3ccc(Cl)cc32)CC1` [Prochlorperazine dimaleate], the gametocyte viability (concentration: 1 µM) is 81.3 and the gametocyte viability (concentration: 10 µM) is 78.9.

`Cc1c(N(C)C)c(=O)n(-c2ccccc2)n1C` [Amidopyrine]: the gametocyte viability is, setting by setting: (concentration: 1 µM) 99; (concentration: 10 µM) 95.3.

For `Cc1cc(N)c2ccccc2[n+]1CCCCCCCCCC[n+]1c(C)cc(N)c2ccccc21` [Dequalinium dichloride], the gametocyte viability was 83.5 (concentration: 1 µM) and 36.1 (active) (concentration: 10 µM).
